Screen size: about 43,000 compounds; about 830 (1.9%) were called active. A call without a number means that no potency is given here. About 30% were inconclusive and are not listed. The calls were made as follows: active = clear falling dose curves in both reporters; inconclusive = both reporters move, but less clearly or upward; inactive = either reporter flat; the % is the NLuc reporter signal. The full list was thinned out, with actives kept by preference.
Potency is read from the fitted curve at half-maximal effect.

This assay can be described thus: Cell-based coincidence reporter assay to measure PMP22 gene transcription in S16 Pmp22-F2sN cells - Primary screen. The following applies: S16 Pmp22-F2sN Schwann cells (luciferase reporters placed in the Pmp22 gene), FLuc/NLuc coincidence luminescence, 24 h; series mostly up to 57.5 µM. In a few lines:
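Luminescent read-out of sequential FLuc and NLuc signals from a reporter embedded in the Pmp22 3' UTR of S16 Schwann cells, taken after 24 h compound exposure at 37C; compounds reducing both signals score as inhibitors of expression.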
As to `CCOc1ccc(N(CC)C(=O)C2CCN(S(=O)(=O)c3cccc4nonc34)CC2)cc1`, the Potency result is “inactive”.

For the compound `O=C(NCc1ccccc1Cl)c1cccn1-c1nnc(N2CCCCC2)s1`, the Potency entry is “inactive”.

Regarding `Cc1ccc(C)c(S(=O)(=O)n2nc(C)c(S(=O)(=O)N3CCC(C)CC3)c2C)c1`, the Potency entry was “inactive”.

As for `COc1ccc(CNC(=O)C2=Cc3cccc(OC)c3OC2)cc1OC`, the Potency entry was “inactive”.

Consider `COc1ccc(-n2nc(C(=O)NCCc3ccc(Cl)cc3)c3c4ccccc4n(C)c3c2=O)cc1Cl`, for which the Potency result was “inactive”.

For the compound `CCC(C(=O)Nc1cccc(-c2nc3cccnc3s2)c1C)c1ccccc1` (stereo not given), the Potency result was “inactive”.

With `Cc1ccc(CCNC(=O)C2CCN(c3nnc(-n4cccc4CNc4ccc(C)cc4)s3)CC2)cc1`, the Potency was 20 µM (active).

`Cc1ccccc1NC(=O)CCOc1ccccc1`: the Potency entry was “inactive”.

As to `CCOc1ccc(NC(=O)c2c(NC(=O)Cc3ccccc3)sc3c2CCC(C)C3)cc1` (stereo not given), the Potency is 18.9 µM (active).

Regarding `COc1ccc(OC)c(-n2nnc(-c3nc(-c4cc(OC)c(OC)c(OC)c4)no3)c2C)c1`, the Potency result was “inactive”.

With `COc1ccccc1-c1noc(-c2ccc(NCc3ccccc3)c([N+](=O)[O-])c2)n1`, the Potency entry is “inactive”.

`COc1ccc(C)cc1N(C)C(=O)c1c(C)oc2ncnc(N3CCOCC3)c12`: the Potency result is “inactive”.

On to `O=C(Nc1ccc2nc(SCCOc3ccccc3)sc2c1)c1ccco1`, for which the Potency result was “inactive”.

Consider `COc1ccc(NC(=O)c2oc3ccc(S(=O)(=O)N4CCOCC4)cc3c2C)cc1`, for which the Potency result was “inactive”.

`COc1ccc(CCNc2nc(-c3ccc(F)cc3)cc(C(F)(F)F)n2)cc1OC`: the Potency entry is “inactive”.

With `CCc1ccc(S(=O)(=O)n2ccnc2)cc1`, the Potency result was “inactive”.

As to `COc1cc(C(=O)N2CCC(c3ccncc3)CC2)cc(OC)c1OC`, the Potency result is “inactive”.

In the case of `COc1ccc(OC)c(NC(=O)C2CCN(S(=O)(=O)c3ccc(C)cc3)CC2)c1`, the Potency entry is “inactive”.

With `COc1ccc(S(=O)(=O)Nc2cc3c(C(=O)OC(C)C)c(C)oc3c3ccccc23)cc1`, the Potency was 11.3 µM (active).

As for `Cc1cc(F)ccc1NS(=O)(=O)c1ccc(-n2cccn2)cc1`, the Potency is 15 µM (active).

For `CCN(CCCNC(=O)c1c(C)oc2ncn(CC(C)C)c(=O)c12)Cc1ccccc1`, the Potency result is “inactive”.

For `CC(C)(C)c1ccc(C(=O)NCC(c2ccco2)S(=O)(=O)c2ccc(F)cc2)cc1` (stereo not given), the Potency was 15.8 µM (active).

As to `Cc1ccc(CCNC(=O)c2nnc(Cc3cccc(F)c3)o2)cc1`, the Potency entry was “inactive”.

For `Cc1ccc(-c2noc(CSc3nnc(-c4ccc(Cl)cc4)n3C)n2)cc1`, the Potency entry is “inactive”.

As for `Cc1nnc(C)n1-c1ccc(C(=O)Nc2cccc(Br)c2)cc1`, the Potency entry was “inactive”.

Consider `Cc1noc(/C=C/N(C)C)c1S(=O)(=O)N1CCCC(C(=O)Nc2cccc(F)c2)C1` (stereo not given), for which the Potency result was “inactive”.

For the compound `CC(=O)c1ccc(N2CCN(C3C(=O)c4ccccc4N3C(C)=O)CC2)cc1` (stereo not given), the Potency entry is “inactive”.

For the compound `COC(=O)c1c(NC(=O)CCCOc2ccccc2)sc2c1CCC(C)C2` (stereo not given), the Potency result was “inactive”.

On to `Cc1ccc2sc(N(Cc3cccnc3)C(=O)C3COc4ccccc4O3)nc2c1C` (stereo not given), for which the Potency result is “inactive”.

Turning to `COc1cc2c(cc1OC)C(COc1ccc(F)cc1)N(C(=O)c1ccccc1F)CC2` (stereo not given), the Potency entry was “inactive”.

Source of the values: PubChem BioAssay AID1508649 (National Center for Advancing Translational Sciences (NCATS), 2021).
